Rows were chosen to be rich in hits. Some 2.8% of all compounds tested hit in one or more screens of this group.
D3 ag – qHTS of D3 Dopamine Receptor Agonist: qHTS | D3R DiscoveRx beta-arrestin cells, luminescence, 90 min | AID 652048, 2013 | max activation, % | 0.58% of 410,000 active; in the data active = max activation above about 30%; also: 0% is about no effect
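Agonist-mode cell screen: cells plated at 1500/well and incubated overnight at 37 °C, then exposed to library compounds for 90 min at 37 °C. Detection reagent was added for 30–60 min at room temperature, and luminescence was read.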
a7 integrin act – qHTS for Activators of Integrin-Mediated Alleviation for Muscular Dystrophy; 0.064% of 350,000 active; alpha7betagal myoblasts, beta-gal FDG fluorescence, 48 h; Potency, µM (top dose mostly 38.3 µM), inactives show at the highest dose activation, most hits filed as activators; AID 624291, 2012;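 also: potency is read from the fitted curve at half-maximal effect; 100% = response of the positive control SU9516; nearly all actives have a fitted effect of over 60% in size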
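alpha7betagal+/- myoblasts (passage 13, 250/well) treated 48 h at 37C with compounds at 1:260 dilution of DMSO stock. Lysed, then beta-galactosidase activity read as FDG fluorescence (ex 480/em 540) after 30 min, with pre-read for autofluorescence.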
D3 antag – qHTS of D3 Dopamine Receptor Antagonist: qHTS | 2.5% of 360,000 active | D(3) dopamine receptor (Homo sapiens), P35462 | max response, negative = inhibition, % | AID 652054, 2013 | D3R cells, DiscoveRx beta-arrestin luminescence, antagonist mode; hits give low values; in the data active = max response below about -50%; inconclusive = no clear call, values can overlap the other calls; also: % is scaled to controls: 0 for no effect and ±100 for the full control effect
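Cells expressing the human receptor were seeded at 1500 cells/well, incubated overnight at 37 degrees C in 5% CO2, then exposed to library compounds with dopamine controls for 90 minutes at 37 degrees C before luminescent detection.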
PTHR1 agonist – qHTS for PTHR1 Agonists: Primary Screen; Parathyroid hormone/parathyroid hormone-related peptide receptor (Homo sapiens), Q03431; HEK293 GP2 PTHR1 cells, GloSensor cAMP luminescence, 1 h; 0.075% of 410,000 active; Potency, µM (titrated, usually from 115 µM), inactives show top-dose activation, hits mostly activators; also: potency is read from the fitted curve at half-maximal effect; nearly all actives have a fitted effect of over 55% in size
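HEK-293-derived GP2 cells expressing PTHR1 and a GloSensor cAMP reporter, 3,000/well, plated overnight, given luciferin plus IBMX (each 0.5 mM as added) for 1 h at 37 °C, then compound for 1 h at 37 °C. Luminescence was read after 15 min at room temperature.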
MBNL1-CUG inh – qHTS Assay for Inhibitors of MBNL1-poly(CUG) RNA binding | 0.036% of 280,000 active | Potency, µM (doses to about 57.5 µM), for the others: at the highest dose activity change, negative = inhibition, usual class: inhibitors | TR-FRET MBNL1-His/biotin-(CUG)12 binding, 665/545 ratio; active = well fitted inhibition curve with a large enough effect in the signal ratio, with a control signal flat, not every such curve was filed as active; inconclusive = small, poorly fitted or top-dose-only effect, or effect the other way, or a change in a side signal; inactive = no such curve, though single readings can be large or run the other way; the % refers to the signal ratio; also: potency is read from the fitted curve at half-maximal effect; % is scaled to controls: 0 for no effect and ±100 for the full control effect
Target sequence (Q9NR56 whole entry, looked up): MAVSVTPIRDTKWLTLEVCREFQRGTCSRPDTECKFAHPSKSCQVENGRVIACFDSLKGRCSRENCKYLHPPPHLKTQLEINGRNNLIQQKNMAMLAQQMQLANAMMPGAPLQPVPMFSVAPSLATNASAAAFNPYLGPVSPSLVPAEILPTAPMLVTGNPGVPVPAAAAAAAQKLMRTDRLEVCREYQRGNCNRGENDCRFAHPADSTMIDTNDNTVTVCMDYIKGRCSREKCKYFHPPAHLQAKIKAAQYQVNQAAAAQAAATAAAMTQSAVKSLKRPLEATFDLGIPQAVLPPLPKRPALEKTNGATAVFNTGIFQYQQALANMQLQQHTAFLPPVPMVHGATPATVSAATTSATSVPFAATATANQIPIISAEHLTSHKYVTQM
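His-tagged MBNL1 binding to biotinylated (CUG)12 RNA was measured by TR-FRET using terbium anti-His antibody (0.055 ng/ul final) and streptavidin-XL665 (5 nM final). Compounds were titrated 92 nM to 58 uM; 60 min at room temperature.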
CBFb RUNX1 block – qHTS Assay for Compounds Blocking the Interaction Between CBF-beta and RUNX1 for the Treatment of Acute Myeloid Leukemia. AlphaScreen CBFb-His/RUNX1-biotin binding, biochemical. 230,000 tested, under 10 active. Potency, µM (titrated, usually from 59.8 µM), without a hit: at the highest dose activity, negative = inhibition, usual class: inhibitors. Runt-related transcription factor 1 (Homo sapiens) + Core-binding factor subunit beta …; also: % of control where 0% means no effect
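CBF-beta (His) and RUNX1 (biotin), 30 nM each; 20 min preassociation; + compound, 15 min; + beads 50 ng each (Ni, streptavidin), 90 min; RT; AlphaScreen read.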
Starred values were filed as active, the others as inactive; i = inactive; ? = inconclusive; . = no result given. Unless noted, calls follow the shape of the dose curve; as a rule, active = well fitted curve in the direction sought with a large enough effect; inconclusive = small, poorly fitted or top-dose-only effect, or another doubt; inactive = no such curve, though single readings can be large; an effect the other way counts as inactive or inconclusive.

SMILES	D3 ag	a7 integrin act	D3 antag	PTHR1 agonist	MBNL1-CUG inh	CBFb RUNX1 block
COc1ccc(S(=O)Cc2ccc(C(=O)NCc3cccc(OC)c3)o2)cc1 (stereo not drawn)	0.4	18.2%	3.6	i	4.8%	.
Cc1ccc(-c2csc(NCCn3c(-c4ccncc4)nc4ccccc43)n2)cc1	51.4*	4.8%	120.4	-17.5%	0.3%	.
Cc1oc(-c2ccccc2)cc1C(=O)NC1CCN(Cc2ccccc2)CC1	-45.9	?	-81.9*	15.0%	.	-3.0%
CN(Cc1ccccc1F)c1cc2c(c3c1ccn3C)C1CCC2C1 (stereo not drawn)	-2.6	.	-6.2	i	.	.
Cc1ccc(C)c(S(=O)(=O)c2nnn3c2nc(Nc2ccc(F)c(Cl)c2)c2sccc23)c1	4.2	.	.	-29.7%	.	.
O=P(c1ccccc1)(c1ccccc1)c1ccccc1C(Br)Br	3.0	-8.6%	-67.0*	-19.3%	.	.
Clc1ccc(OCCCCCN2CCOCC2)cc1	-15.8	-15.8%	16.7	i	-8.0%	.
CC(=O)N/C(=C/c1ccc2c(c1)OCO2)C(=O)NCc1ccccc1	-20.4	-46.2%	-6.5	i	10.1%	5.6%
CCCn1c(=O)c2sccc2n2c(CCCC(=O)NCCc3ccc(Cl)cc3)nnc12	1.2	.	.	-24.0%	.	.
Cc1c(C(=O)N(Cc2ccccc2)C(C)C)oc2ccc(S(=O)(=O)N3CCOCC3)cc12	13.7	-24.4%	59.9	-28.1%	-2.8%	.
COc1cc(C(=O)NCc2ccc(OCCN(C)C)cc2)cc(OC)c1OC	-86.1	.	-94.7*	i	.	6.0%
CCCCOc1ccc(/C=C/C2=CC(C)(C)NC(=S)N2)cc1OCC	-17.2	23.2%	0.0	-1.3%	-2.8%	-16.2%
Cc1c(C(=O)NC(C)CN2CCCCC2)oc2ccccc12 (stereo not drawn)	-54.2	-13.7%	-77.1*	-25.9%	-7.8%	9.7%
CCOc1ccccc1OCC(=O)Nc1ccc2[nH]c(=O)[nH]c2c1	-2.0	-0.6%	3.0	i	.	.
CCOc1ccc(N/C(C)=C\C(=O)c2ccc3c(c2)OCCO3)cc1	2.5	14.8%	8.0	-38.8%	-22.5%	11.6%
O=C(COc1ccc(Br)cc1)N1CCCCCC1	-16.6	15.7%	-58.7*	i	1.8%	3.8%

Screens as filed in PubChem.
